These results are taken from PubChem BioAssay (NCI).

This assay can be described thus: NCI Yeast Anticancer Drug Screen. Data for the mec2-1 strain (AID 157). The settings on record: S. cerevisiae mec2-1 strain, active compounds read high. As for the experimental part: Growth inhibition of yeast strains with defined genetic alterations is measured as a screen for potential anti-cancer activity. Selected strains with alterations in DNA damage repair or cell cycle control were exposed to compounds and growth inhibition was measured relative to vehicle treated controls. The strain used in this assay is mec2-1

[1] abbreviates: at 5.0 µM (retest, dose inferred, filed as 0.5).
Setting [2] is: at 50.0 µM (retest, dose inferred, filed as 5.0).

Compounds without any hit were thinned out: in the full panel of roughly 79,000, 15% have a hit. Values without a mark were called inactive. Active and inactive are the calls of the source. Cut-off read from the data, not from the text of the source: active = growth inhibition above about 70%; inactive = the rest.

On to `O=C1c2ccc3ccccc3c2CCC1N1CCCCC1` (configuration not stated), for which the growth inhibition was 0% (at 1.2 µM); 11% (at 3.7 µM); 10% under setting [1]; 17% (at 11.0 µM); 62% (at 33.0 µM); 99% (active) under setting [2]. In addition, the growth inhibition reads like this: (at 50.0 µM) 98.8% (active); (at 100.0 µM) 95% (active).
Consider `CCC(=O)OC1CCn2c1nc1c2C(=O)C(C)=C(N2CC2)C1=O` (configuration not stated), for which the growth inhibition by setting is: (at 1.2 µM) -7%; (at 3.7 µM) -2%; under setting [1], 38%; (at 11.0 µM) 6%; (at 33.0 µM) 20%; under setting [2], 64%. The growth inhibition runs as follows: (at 50.0 µM) 70.4% (active); (at 100.0 µM) 64%.
Consider `C[C@@]12CCC(=O)C=C1CC[C@H]1C2=CC[C@]2(C)C1CC[C@@]2(C)O` (some centres not stated), for which the growth inhibition is, setting by setting: (at 1.2 µM) 8%; (at 3.7 µM) 10%; under setting [1], 44%; (at 11.0 µM) 15%; (at 33.0 µM) 85% (active); under setting [2], 82% (active). In addition, the growth inhibition is, setting by setting: (at 50.0 µM) 66.5%; (at 100.0 µM) 96% (active).
Regarding `COc1c(Br)cc(/C=C(/C)[N+](=O)[O-])cc1Br`, the growth inhibition runs as follows: under setting [1], 12%; under setting [2], 57%; (at 50.0 µM) 92.5% (active).
For `CN[C@H]1C[C@@H]2O[C@@](C)([C@H]1OC)n1c3ccccc3c3c4c(c5c6ccccc6n2c5c31)C(=O)NC4`, the growth inhibition is, setting by setting: under setting [1], 99% (active); under setting [2], 99% (active); (at 50.0 µM) 92.9% (active).
As to `COc1cc(C(c2c(O)c3ccccc3oc2=O)c2c(O)c3ccccc3oc2=O)cc(OC)c1O`, the growth inhibition under setting [1] was -2%, the growth inhibition under setting [2] is 19% and the growth inhibition (at 50.0 µM) is 44.3%.
For `CCOC(=O)/C(=C\c1ccc(C(=O)OC)cc1)[Se]c1ccccc1`, in that order: 6%, 26% and 40.8%.
For `O=C1CN2C(Cl)(Cl)C2(c2ccccc2)c2cc(Cl)ccc2N1CC1CC1` (configuration not stated), in that order: 29%, 93% (active) and 91.3% (active).
For `Cc1ccc2c[c]1[Hg][CH2]COS2(=O)=O`, in that order: 16%, 99% (active) and 98% (active).
